One assay has as its system MCC-13. Put plainly: qHTS assay to identify novel small-molecules to repurpose for Merkel cell carcinoma treatment (AID 1296009). Also: nearly all actives have a fitted effect of over 60% in size. The note with it: MCC and control cell lines, CellTiter-Glo viability, 72 h; series mostly up to 46 µM. The method in brief:
(§1)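 After compound transfer in DMSO, plates were kept 72 hr at 37 degree celsius. Luminescent ATP signal from CellTiter-Glo served as viability measure, normalized against DMSO and no-cell controls.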

The next assay concerns MKL-1. The assay is described as above. The note with it: MCC and control cell lines, CellTiter-Glo viability, 72 h; series mostly up to 46 µM. An outline of the steps:
as §1
Background: Cellular ATP, detected with luciferase, serves as a proxy for viable cell number.

The next assay relates to UISO. Described as above. The note with it: MCC and control cell lines, CellTiter-Glo viability, 72 h; series mostly up to 46 µM. An outline of the steps:
as §1

In the next assay the test system is MKL-2. The assay is described as above. The note with it: MCC and control cell lines, CellTiter-Glo viability, 72 h; series mostly up to 46 µM. The method in brief:
as §1

For a further assay, the system named is WaGa. The assay is described as above. The settings on record: MCC and control cell lines, CellTiter-Glo viability, 72 h; series mostly up to 46 µM. An outline of the steps: as §1
The subject of another assay is MCC-26. Described as above. The note with it: MCC and control cell lines, CellTiter-Glo viability, 72 h; series mostly up to 46 µM. The method in brief: as §1
The next assay deals with CASKI. Put plainly: Primary qHTS to identify gynecologic anti-cancer compounds using libraries of approved drugs and bioactive compounds (AID 1345084). Also: nearly all actives have a fitted effect of over 55% in size. The note with it: Gynecologic cancer cell panel viability, ATPlite luminescence, 48 h; series mostly up to 57.5 µM. An outline of the steps:
(§2)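 Luminescence from the ATPlite ATP-monitoring reagent indicates viable cell number; lower signal means cytotoxicity. Cells received compound 16 h after seeding and were exposed for 48 h across five concentrations.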

The next assay concerns HeLa. Described as above. The settings on record: Gynecologic cancer cell panel viability, ATPlite luminescence, 48 h; series mostly up to 57.5 µM. The method in brief:
as §2

Another assay concerns SKOV3. The assay is described as above. The note with it: Gynecologic cancer cell panel viability, ATPlite luminescence, 48 h; series mostly up to 57.5 µM. An outline of the steps: as §2
Another assay concerns Tov-21-G. The description is as above. The settings on record: Gynecologic cancer cell panel viability, ATPlite luminescence, 48 h; series mostly up to 57.5 µM. An outline of the steps:
as §2

Another assay relates to Tov112D. The description is as above. The note with it: Gynecologic cancer cell panel viability, ATPlite luminescence, 48 h; series mostly up to 57.5 µM. The method in brief:
as §2

Another assay deals with NIH3T3. Put plainly: qHTS assay to identify novel small-molecules to repurpose for Merkel cell carcinoma treatment (AID 1296009). Also: nearly all actives have a fitted effect of over 60% in size. The note with it: MCC and control cell lines, CellTiter-Glo viability, 72 h; series mostly up to 44.8 µM. An outline of the steps: as §1
Background: In qHTS, concentration-response curves come from the screen itself.

In the next assay the test system is C33A. Put plainly: Primary qHTS to identify gynecologic anti-cancer compounds using libraries of approved drugs and bioactive compounds (AID 1345084). Also: nearly all actives have a fitted effect of over 55% in size. The settings on record: Gynecologic cancer cell panel viability, ATPlite luminescence, 48 h; series mostly up to 57.5 µM. An outline of the steps:
as §2

The next assay deals with Es-2. The description is as above. The settings on record: Gynecologic cancer cell panel viability, ATPlite luminescence, 48 h; series mostly up to 57.5 µM. The method in brief:
as §2

The next assay deals with OV90. Described as above. The settings on record: Gynecologic cancer cell panel viability, ATPlite luminescence, 48 h; series mostly up to 57.5 µM. The method in brief: as §2
Another assay concerns Hek293T. The description is as above. The note with it: Gynecologic cancer cell panel viability, ATPlite luminescence, 48 h, control line for the selectivity index; series mostly up to 57.5 µM. An outline of the steps: as §2
The next assay relates to JEG-3. The assay is described as above. The settings on record: Gynecologic cancer cell panel viability, ATPlite luminescence, 48 h; series mostly up to 57.5 µM. The method in brief:
as §2

Another assay has as its system PA-1. The assay is described as above. The settings on record: Gynecologic cancer cell panel viability, ATPlite luminescence, 48 h; series mostly up to 57.5 µM. The method in brief: as §2

Records with an inconclusive call do not appear. Unmarked numbers belong to inactive results. Active and inactive are the calls of the source. Calls follow the shape of the dose curve; as a rule, active = well fitted curve in the direction sought with a large enough effect; inconclusive = small, poorly fitted or top-dose-only effect, or another doubt; inactive = no such curve, though single readings can be large; an effect the other way counts as inactive or inconclusive.
% is scaled to controls: 0 for no effect and ±100 for the full control effect; potency is read from the fitted curve at half-maximal effect.

For `CN(C)N=Nc1nc[nH]c1C(N)=O`, the Potency entry with MCC-13, with MKL-1 and with UISO was “inactive” each time.

As to `CN[C@H]1[C@@H](O[C@@H]2[C@H](O[C@@H]3[C@@H](O)[C@@H](O)[C@@H](N=C(N)N)[C@@H](O)[C@@H]3N=C(N)N)O[C@H](C)[C@@]2(O)C=O)O[C@@H](CO)[C@@H](O)[C@H]1O`, the activity change, negative = cytotoxicity in the assay on MCC-13 was 0.63% [at 9.22 µM]; in the assay on MKL-1, 0.557% [at 9.22 µM]; in the assay with MKL-2, 13.1% [at 9.22 µM]; in the assay on UISO it was -3% [at 9.22 µM]; with WaGa, 11.2% [at 9.22 µM].

Turning to `CCN(CC)CCCCNc1nc2cc(Cl)c(Cl)cc2nc1-c1ccc(-c2cccs2)s1`, the Potency result with MCC-26 is “inactive”. The values for the Potency in the assay on MKL-1 and in the assay with MKL-2 were 23.5 µM (active) and 14.8 µM (active), respectively.

On to `FC(F)(F)c1ccc(C=Cc2nc(COc3ccc(CCCCn4ccnn4)cc3)co2)cc1`, for which the Potency is 10.5 µM (active) in the assay with MCC-13, 0.0235 µM (active) in the assay with MKL-1, 0.0264 µM (active) in the assay with UISO and 0.0047 µM (active) with WaGa.

In the case of `O=c1[nH]c(=O)n([C@H]2C[C@@H](O)[C@@H](CO)O2)cc1I`, the Potency entry with MCC-13, in the assay on MKL-1, with MKL-2 and in the assay with WaGa was “inactive” in each case.

With `CNC1CCC(N(Cc2cccc(-c3ccncc3)c2)C(=O)c2sc3ccccc3c2Cl)CC1` (configuration not stated), the Potency entry in the assay with MCC-13, in the assay on HeLa, in the assay on Tov-21-G and in the assay on Tov112D was “inactive” in each case. Further, the Potency was 16.6 µM (active) in the assay with MKL-2, 22.4 µM (active) in the assay with CASKI and 25.1 µM (active) in the assay with SKOV3.

Consider `Cc1ccc(NC(=O)c2cccc(N(C)C)c2)cc1NC(=O)c1ccc(O)cc1`, for which, in the assay with MCC-13, the Potency entry was “inactive”. Besides, the Potency was 8.33 µM (active) with MKL-1, 2.96 µM (active) with MKL-2 and 8.33 µM (active) in the assay on WaGa.

As for `Cc1ccc(C(=O)N(CCCN)[C@@H](c2nc3cc(Cl)ccc3c(=O)n2Cc2ccccc2)C(C)C)cc1`, in the assay with MCC-13, the Potency was 0.0296 µM (active). Moreover, the Potency result in the assay on UISO was “inactive”.

On to `CCCC1OC2C[C@@H]3[C@H]4CCC5=CC(=O)C=C[C@]5(C)[C@H]4C(O)C[C@]3(C)[C@]2(C(=O)CO)O1` (some centres not stated), for which the Potency result in the assay with MCC-13, in the assay with MKL-1, in the assay on UISO and with WaGa was “inactive” in each case.

On to `NC(N)=Nc1nc(CSCCC(N)=NS(N)(=O)=O)cs1`, for which the Potency entry with MCC-13, with MKL-1, in the assay with NIH3T3 and with UISO was “inactive” each time.

Take `NC[C@H]1O[C@H](O[C@@H]2[C@@H](O)[C@@H](O[C@H]3O[C@H](CO)[C@@H](O)[C@H](N)[C@@H]3O)[C@H](N)C[C@@H]2N)[C@H](O)[C@@H](O)[C@H]1O`: the Potency entry in the assay on MCC-13, with MKL-2, in the assay with UISO and in the assay on WaGa was “inactive” each time.

`NC1(C(=O)N[C@@H](CCO)c2ccc(Cl)cc2)CCN(c2ncnc3[nH]ccc23)CC1`: the Potency result in the assay with MCC-13, in the assay on MKL-1, in the assay on NIH3T3, in the assay on Es-2, in the assay on HeLa and with OV90 was “inactive” throughout. The Potency result with Tov112D is “inactive”. In addition, the Potency in the assay on C33A was 2.51 µM (active); with Tov-21-G, 0.794 µM (active).

Take `COc1cc(CNC(=O)CCCCC=CC(C)C)ccc1O`: the Potency entry in the assay with MCC-13, in the assay with MKL-1 and in the assay on WaGa was “inactive” throughout.

Turning to `O=C(O)Cc1cccc(OCCCN(Cc2cccc(C(F)(F)F)c2Cl)CC(c2ccccc2)c2ccccc2)c1`, the Potency with MCC-26 was 26.4 µM (active). The Potency entry with MKL-1, in the assay with MKL-2 and in the assay on WaGa was “inactive” in each case.

Turning to `CCCCn1c(=O)n(Cc2ccccc2F)c(=O)c2[nH]c(Cc3ccc(NC(C)=O)cc3)nc21`, the Potency result with MCC-13, with MKL-1, in the assay on MKL-2, in the assay on UISO, in the assay on WaGa and in the assay with C33A was “inactive” each time. The Potency entry with CASKI, in the assay with Es-2, in the assay with HeLa, in the assay on Hek293T, in the assay with JEG-3 and in the assay with OV90 was “inactive” each time. In addition, the Potency entry with PA-1, in the assay with Tov-21-G and in the assay on Tov112D was “inactive” each time.

For the compound `CN(C)CCN(C)C(=O)c1ccc(NC(=O)Nc2ccc(-c3nc(N4CCOCC4)c4ccn(CC(F)(F)F)c4n3)cc2)cc1`, the Potency entry in the assay on MCC-13 was “inactive”. The Potency with UISO was 0.105 µM (active).

Take `Cc1cccc(Nc2nc(N[C@@H]3CCCC[C@H]3N)ncc2C(N)=O)c1`: the Potency result in the assay with MCC-13, in the assay on MKL-2, in the assay on UISO and in the assay on WaGa was “inactive” throughout.

In the case of `Cc1ccc(C(=O)N(CCCN)[C@@H](c2oc3cc(Cl)ccc3c(=O)c2Cc2ccccc2)C(C)C)cc1`, the Potency with MCC-13 is 0.0083 µM (active); with MKL-2 it was 8.33 µM (active). Moreover, the Potency result in the assay with MKL-1 and in the assay with WaGa was “inactive” throughout.

For `CCC[C@H](Nc1nc(-c2ccc(NC(=O)NCC)c(OC)c2)ncc1C)c1cccnc1`, the figures for the Potency in the assay with MCC-13 and in the assay on MKL-2 were 0.0469 µM (active) and 0.0187 µM (active), respectively.

Consider `CCOC(=O)c1c(CSc2ccccc2)n(C)c2cc(Br)c(O)c(CN(C)C)c12`, for which the Potency entry with MCC-13, with MKL-1, with MKL-2, in the assay with UISO and in the assay on WaGa was “inactive” throughout.

`CN1N=C(N)c2cn([C@@H]3O[C@H](COP(=O)(O)O)[C@@H](O)[C@@H]3O)c3ncnc1c23`: in the assay with MCC-26, the Potency entry is “inactive”. Besides, the Potency in the assay on MKL-1 is 5.9 µM (active); in the assay on MKL-2, 5.9 µM (active); with UISO it was 0.469 µM (active); with WaGa, 0.0372 µM (active).
